Compounds without any hit were thinned out: in the full panel of roughly 83,000, 20% have a hit.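 Each cell line was grown in a 96-well plate and treated with one concentration of compound for 48 hours. Values below 10 were considered active.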 A number with no mark means an inactive call. Activity calls are given as the source filed them.

The first assay deals with CAKI-1 renal. Kind of assay: NCI-60 one-dose screen, 48 h (100 = growth as untreated, 0 = no growth, -100 = all killed). The conditions noted are these: 10 µM unless noted.
`COC1NC(Cl)=C(C#N)C(C#N)(C#N)C1(C)C` (stereo unspecified): the growth is 104%.
Regarding `COc1ccccc1C(=O)Nc1cccc(-c2cc(=O)c3c(OC)c(OC)c(OC)cc3o2)c1`, the growth was 65.1%.
With `C=C(NC(=O)[C@H](C(C)C)N(C)c1cccc2[nH]ccc12)C(=O)OC`, the growth was 92.6%.
Turning to `Cc1nc2c(nnn2-c2ccccc2)c2nc(-c3ccccc3)oc(=O)c12`, the growth is 93.8%.
As to `CCCCCCCCCC[N+](C)(C)C`, the growth was 58.4%.
For the molecule `CCOC(=O)c1ccc2n1CCCc1cnc(NC(C)=O)nc1-2`, the growth was 92.1%.
For the molecule `O=S(=O)(O)c1ccc2c(c1)Sc1cc(S(=O)(=O)O)ccc1O2`, the growth is 105%.
Turning to `COc1cc(/C=C/C(=O)c2ccc(F)cc2)ccc1OCCCCOc1cc2c(cc1OC)C(=O)N1CCCC1C=N2` (stereo unspecified), the growth was -14.2% (active).
For `COC(=O)C(C)[C@H]1CC[C@@H]2[C@]1(C)CC=C1[C@]23C=C[C@]2(C[C@@H](OC(C)=O)CC[C@]12C)C(C(=O)OC)C3C(=O)OC` (stereo partly specified), the growth is 94.7%.
The same measure, in the same setting: the same measure for `COc1ccc2cnc(N)c(C#Cc3cc(C(=O)Nc4ccc(CN5CCN(C)CC5)c(C(F)(F)F)c4)cnc3C)c2c1`: 33.9%; for `COc1cccc2c1nc1cccc(OC)c1[n+]2[O-]`: 52.8%; for `O=C1/C(=N\c2cc(=O)[nH]n2S(=O)(=O)c2ccccc2)Nc2ccccc21`: 84.8%.
Same read-out and setting: the same measure for `c1ccc(Nc2ccccn2)cc1`: 101%.
With `COc1ccc(OC)c(Cn2cc3c(c2)-c2oncc2CC3)c1`, the growth is 12.5%.
As for `O=C1C(=O)c2ccccc2C(O)=C1CCCc1ccc(C2CCCC2)cc1`, the growth is 67.8%.
With `CCCOC(=O)c1c(C)n(C)c2scc[n+]12`, the growth was 58.7%.
On to `COc1cc(-c2nc3c(c(C)nc4c3nnn4-c3ccccc3)c(=O)o2)cc(OC)c1OC`, for which the growth is 94.8%.
On the same count and under the same terms, to `COC(=O)Nc1nc2ccc(C(=O)c3ccccc3N(C)C3COC3)cc2[nH]1` belongs 45.2%; to `COc1cc(Cn2ccc3c2-c2oncc2CC3)cc(OC)c1`, 23.3%.
Turning to `c1ccc(Nc2ncc3c(n2)-c2cccn2CC3)cc1`, the growth was 72.4%.
With `N=c1c2c(=O)n3c(nc2nc2sc4ccc(Cl)cc4n12)-c1ccccc1Sc1ccccc1-3`, the growth is 6.62% (active).
In the case of `NC(=O)CC(NC(=O)COc1ccc(Cl)cc1Cl)C(=O)O` (stereo unspecified), the growth was 101%.
Same read-out and setting: to `C=C(C)[C@@H]1CC[C@]2(COC(=O)c3ccccc3C(=O)O)CC[C@]3(C)[C@H](CC[C@@H]4[C@@]5(C)CCCNC(C)(C)[C@@H]5CC[C@]43C)[C@@H]12` belongs 91.7%.
As for `C/C=C(/C)C(=O)OC1C=C(CO)C(=O)C(OC(=O)/C(C)=C\C)C1C(C)C` (stereo unspecified), the growth was -98.7% (active).
In the case of `CC(=O)OC1CC2C3CCC4C[C@@H](NC(=O)C=C(C)C)CC[C@]4(C)C3CC[C@]2(C)[C@H]1C(C)N(C)C` (stereo partly specified), the growth was -19.6% (active).
On to `CC(=O)/C(=C/c1ccc(-c2ccccc2)cc1)C(=O)c1ccccc1`, for which the growth is 91.3%.

A further assay relates to A498 renal. The assay is described as above. The note with it: 10 µM unless noted.
In the case of `Nc1ccc(S(=O)(=O)c2ccc(NO)cc2)cc1`, the growth was 114%.
As to `COc1cc(NC(C)CCCN)c2nccc(C)c2c1OC` (stereo unspecified), the growth is 83.7%.
As to `CCCC(=O)NNc1[nH]c(-c2cc(OC)c(OC)c(OC)c2)cc1C(=O)OCC`, the growth was 120%.
In the case of `CC(C)OC(=O)c1ccc2n1CCCc1cnc(Nc3ccccc3)nc1-2`, the growth is 63.5%.
`COC(=O)c1ccc2[nH]c(O)c(C(=Nc3ccc(N(C)C(=O)CN4CCN(C)CC4)cc3)c3ccc(OC)cc3)c2c1`: the growth is -16.6% (active).
For `CC(=O)c1cc(Nc2cc(C)nc(N)n2)cc(C(C)=O)c1`, the growth was 91.7%.
In the case of `CCOC(=O)C1=C(C(F)(F)F)NC(=S)NC1CN1C(=O)c2ccccc2C1=O` (stereo unspecified), the growth was 133%.
In the case of `CC(C)OC(=O)[C@H](C)N[P@@](=O)(OC[C@@]1(C)O[C@@H](n2cc(F)c(N)nc2=O)C[C@@H]1O[P@](=O)(N[C@@H](C)C(=O)OC(C)C)Oc1ccccc1)Oc1ccccc1`, the growth is 45%.
Turning to `COc1ccc(Cn2cc3c(c2-c2ccccc2)CCc2cnoc2-3)cc1OC`, the growth is 18.5%.
Turning to `CC1C(=O)CCCC1=O`, the growth is 138%.
With `Brc1ccc(-c2nc3ccccc3s2)cc1`, the growth was 77.2%.
Still for that read-out and setting: the same measure for `O=C(Nc1cccc(Cn2c(=O)[nH]c3ccc(Oc4ncccn4)cc3c2=O)c1)c1ccc(Cl)cc1`: 53.4%.
`Cc1ccc(S(=O)(=O)Nc2cccc(Cn3c(=O)[nH]c4ccc(Oc5ncccn5)cc4c3=O)c2)cc1`: the growth is 77.8%.
In the case of `CC1(C)Oc2cc3oc(=O)ccc3cc2C[C@@H]1OCCOS(=O)(=O)c1ccc(C#N)cc1`, the growth was 79.6%.
On the same count and under the same terms, the same measure for `COC1NC(Cl)=C(C#N)C(C#N)(C#N)C1(C)C` (stereo unspecified): 110%; for `COc1ccccc1C(=O)Nc1cccc(-c2cc(=O)c3c(OC)c(OC)c(OC)cc3o2)c1`: 44.9%.
For the molecule `C=C(NC(=O)[C@H](C(C)C)N(C)c1cccc2[nH]ccc12)C(=O)OC`, the growth is 94.4%.
Still for that read-out and setting: to `Cc1nc2c(nnn2-c2ccccc2)c2nc(-c3ccccc3)oc(=O)c12` belongs 98.6%.
`CCCCCCCCCC[N+](C)(C)C`: the growth was 32.9%.
Turning to `CCOC(=O)c1ccc2n1CCCc1cnc(NC(C)=O)nc1-2`, the growth is 74.3%.
With `O=S(=O)(O)c1ccc2c(c1)Sc1cc(S(=O)(=O)O)ccc1O2`, the growth was 96.6%.
Take `COc1cc(/C=C/C(=O)c2ccc(F)cc2)ccc1OCCCCOc1cc2c(cc1OC)C(=O)N1CCCC1C=N2` (stereo unspecified): the growth was 7.77% (active).
On to `COC(=O)C(C)[C@H]1CC[C@@H]2[C@]1(C)CC=C1[C@]23C=C[C@]2(C[C@@H](OC(C)=O)CC[C@]12C)C(C(=O)OC)C3C(=O)OC` (stereo partly specified), for which the growth is 106%.
As to `COc1ccc2cnc(N)c(C#Cc3cc(C(=O)Nc4ccc(CN5CCN(C)CC5)c(C(F)(F)F)c4)cnc3C)c2c1`, the growth was 37.5%.
The same measure, in the same setting: to `COc1cccc2c1nc1cccc(OC)c1[n+]2[O-]` belongs 65.4%; to `O=C1/C(=N\c2cc(=O)[nH]n2S(=O)(=O)c2ccccc2)Nc2ccccc21`, 98.2%.
Turning to `c1ccc(Nc2ccccn2)cc1`, the growth was 122%.
Still for that read-out and setting: the same measure for `COc1ccc(OC)c(Cn2cc3c(c2)-c2oncc2CC3)c1`: 24.2%; for `O=C1C(=O)c2ccccc2C(O)=C1CCCc1ccc(C2CCCC2)cc1`: 24.2%; for `CCCOC(=O)c1c(C)n(C)c2scc[n+]12`: 48.8%.
Consider `COc1cc(-c2nc3c(c(C)nc4c3nnn4-c3ccccc3)c(=O)o2)cc(OC)c1OC`, for which the growth is 61.1%.
Still for that read-out and setting: the same measure for `COC(=O)Nc1nc2ccc(C(=O)c3ccccc3N(C)C3COC3)cc2[nH]1`: 9.85% (active); for `COc1cc(Cn2ccc3c2-c2oncc2CC3)cc(OC)c1`: 32.4%.
Consider `c1ccc(Nc2ncc3c(n2)-c2cccn2CC3)cc1`, for which the growth is 75.5%.
In the case of `N=c1c2c(=O)n3c(nc2nc2sc4ccc(Cl)cc4n12)-c1ccccc1Sc1ccccc1-3`, the growth was 47.1%.
Regarding `NC(=O)CC(NC(=O)COc1ccc(Cl)cc1Cl)C(=O)O` (stereo unspecified), the growth is 88%.
For `C=C(C)[C@@H]1CC[C@]2(COC(=O)c3ccccc3C(=O)O)CC[C@]3(C)[C@H](CC[C@@H]4[C@@]5(C)CCCNC(C)(C)[C@@H]5CC[C@]43C)[C@@H]12`, the growth was 113%.
Turning to `C/C=C(/C)C(=O)OC1C=C(CO)C(=O)C(OC(=O)/C(C)=C\C)C1C(C)C` (stereo unspecified), the growth is -77.6% (active).
As to `CC(=O)OC1CC2C3CCC4C[C@@H](NC(=O)C=C(C)C)CC[C@]4(C)C3CC[C@]2(C)[C@H]1C(C)N(C)C` (stereo partly specified), the growth is 33.2%.
With `CC(=O)/C(=C/c1ccc(-c2ccccc2)cc1)C(=O)c1ccccc1`, the growth is 96.5%.
